Several values for one entry are separate records, joined by “and”; a condition that tells them apart may be missing. Equal entries are not always repeated. This is part of a sample that, as a whole, favours compounds with a hit. Of some 83,000 tested, about 20% had one in any assay.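 Negative percent growth values reflect cell death: -40 means 40% of the cells present at the start died, and -100 means all died.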 Activity calls are given as the source filed them. The calls were made as follows: active = growth percent below 10; inactive = the rest.
These compounds were tested on OVCAR-5 ovarian (assay: NCI-60 one-dose screen, 48 h (100 = growth as untreated, 0 = no growth, -100 = all killed)). Conditions: 10 µM.

| SMILES | growth |
| --- | --- |
| O=C(Nc1cccc(Br)c1)Oc1cccc2cccnc12 | 108% (inactive) |
| O=C(O)c1c(Cl)c(Cl)c(Cl)c(Cl)c1-c1c2cc(I)c(=O)c(I)c-2oc2c(I)c(O)c(I)cc12 | 107% (inactive) and 98.5% (inactive) and 104% (inactive) |
| COc1ccc(-c2cscc2N)cc1 | 87.5% (inactive) |
| O=C(Nc1c(Cl)cccc1Cl)Oc1cccc2cccnc12 | 103% (inactive) |

Same assay, conditions: 10 µM unless noted

| SMILES | growth |
| --- | --- |
| CC(=O)ON=C1C=CC(=C(C#N)c2ccccc2)C=C1 | 123% (inactive) |
| O=C1C=CC(=O)N1C1c2ccccc2-c2ccccc21 | 109% (inactive) |
| COC(=O)c1nc(=S)[nH]c(C(=O)OC)c1C(=O)c1ccc2ccccc2c1 | 101% (inactive) |
| O=C(Nc1ccccc1)Oc1c(Cl)c(Cl)c(Cl)c(Cl)c1Cl | 95.3% (inactive) and 87.5% (inactive) |
| O=C1N[C@H]2[C@H](CS[C@H]2CCCCC(=O)N(CCP(c2ccccc2)c2ccccc2)CCP(c2ccccc2)c2ccccc2)N1 | 95.2% (inactive) |
| CCCCCCCCCCCCCCNCc1ccccc1 | 105% (inactive) |
| CC(C)(C)CC(C)(C)c1ccc(OCCSC(=N)N)cc1 | 79.3% (inactive) |
| Cc1ccnc(NC(c2ccccc2)c2ccc3cccnc3c2O)c1 (configuration not stated) | 69.9% (inactive) |
| CNC(=O)N/N=C/c1ccc([N+](=O)[O-])o1 | 110% (inactive) |
| O=Nc1ccccc1N=O | 105% (inactive) |
| O=C(/C=C\c1ccccc1)N1c2ccccc2CC1c1c[nH]c2ccccc12 (configuration not stated) | 76.8% (inactive) |
| CN=C(N)N/N=C(\C)c1ccc2c(c1)Cc1cc(/C(C)=N/NC(N)=NC)ccc1-2 | -44.4% (active) |
| COC(=O)Nc1nc2ccc(C(=O)c3ccccc3)cc2[nH]1 | 20.7% (inactive) and 47.1% (inactive) |
| O=C(Nc1cccc(Br)c1)Oc1ccc(Cl)c2cccnc12 | 33.7% [100 µM] (inactive) |
| O=C(CC1(O)C(=O)Nc2c(Cl)ccc(Cl)c21)c1ccc(Cl)cc1Cl (configuration not stated) | 110% (inactive) |
| C[N+](C)=c1ccc2nc3c(cc(NCCCNc4cc5oc6cc(=[N+](C)C)ccc-6nc5c5ccccc45)c4ccccc43)oc-2c1 | 68.5% (inactive) |
| COc1cc(NS(C)(=O)=O)ccc1Nc1c2ccccc2nc2ccccc12 | 46.8% [2.5 µM] (inactive) |
| NC(=O)/C=C/C(=O)c1c(Cl)cccc1Cl | -99.6% (active) |
| C[n+]1c(/C=C/c2ccc([N+](=O)[O-])cc2)ccc2ccccc21 | 112% (inactive) |
| NC(N)=N/N=C/c1ccc([N+](=O)[O-])o1 | 123% (inactive) |
| S=C(NCCNC(=S)[S][Sn]([c]1ccccc1)([c]1ccccc1)[c]1ccccc1)[S][Sn]([c]1ccccc1)([c]1ccccc1)[c]1ccccc1 | -93.6% (active) |
| CCC(CCCN(CC)CCc1ccccc1)OC(=O)c1cc(OC)c(OC)c(OC)c1 (configuration not stated) | 84.8% (inactive) |
| COc1ccccc1OC(=O)Oc1ccccc1OC | 117% (inactive) and 97.6% (inactive) |
| CCN(CC)CCOc1ccc(-c2nc3cc(Cl)ccc3s2)cc1 | -0.127% (active) |
| O=[N+]([O-])c1ccc(N=Nc2ccc(O)cc2O)cc1 | 107% (inactive) |
| Cc1cc(N)c2ccccc2[n+]1CCCCCCCCCC[n+]1c(C)cc(N)c2ccccc21 | -58.1% (active) |
| CN(C)C(=O)SC1=C(c2c(Cl)cccc2Cl)C(=O)c2ccccc21 | 106% (inactive) |

Same assay, conditions: 100 µM

| SMILES | growth |
| --- | --- |
| O=C(Nc1cccc(Br)c1)Oc1cccc2cccnc12 | 9.37% (active) |
| O=C(O)c1c(Cl)c(Cl)c(Cl)c(Cl)c1-c1c2cc(I)c(=O)c(I)c-2oc2c(I)c(O)c(I)cc12 | -42.9% (active) |
| COc1ccc(-c2cscc2N)cc1 | 78.9% (inactive) |
| O=C(Nc1c(Cl)cccc1Cl)Oc1cccc2cccnc12 | 34.1% (inactive) |

Each compound was assayed on OVCAR-4 ovarian in the same assay as above. Conditions: 10 µM.

| SMILES | growth |
| --- | --- |
| O=C(Nc1cccc(Br)c1)Oc1cccc2cccnc12 | 80.7% (inactive) |
| O=C(O)c1c(Cl)c(Cl)c(Cl)c(Cl)c1-c1c2cc(I)c(=O)c(I)c-2oc2c(I)c(O)c(I)cc12 | 104% (inactive) and 110% (inactive) and 72.9% (inactive) |
| CN(C)C(=O)c1ccc(SC(=S)NCc2ccccc2)cc1 | 113% (inactive) |
| COc1ccc(-c2cscc2N)cc1 | 103% (inactive) |
| O=C(Nc1c(Cl)cccc1Cl)Oc1cccc2cccnc12 | 15.9% (inactive) |

Same assay, conditions: 10 µM unless noted

| SMILES | growth |
| --- | --- |
| CC(=O)ON=C1C=CC(=C(C#N)c2ccccc2)C=C1 | 60.6% (inactive) |
| O=C1C=CC(=O)N1C1c2ccccc2-c2ccccc21 | 110% (inactive) |
| COC(=O)c1nc(=S)[nH]c(C(=O)OC)c1C(=O)c1ccc2ccccc2c1 | 96.9% (inactive) |
| O=C(Nc1ccccc1)Oc1c(Cl)c(Cl)c(Cl)c(Cl)c1Cl | 111% (inactive) and 91.9% (inactive) |
| O=C1N[C@H]2[C@H](CS[C@H]2CCCCC(=O)N(CCP(c2ccccc2)c2ccccc2)CCP(c2ccccc2)c2ccccc2)N1 | 87.9% (inactive) |
| CCCCCCCCCCCCCCNCc1ccccc1 | 80.3% (inactive) |
| CC(C)(C)CC(C)(C)c1ccc(OCCSC(=N)N)cc1 | 41.2% (inactive) |
| Cc1ccnc(NC(c2ccccc2)c2ccc3cccnc3c2O)c1 (configuration not stated) | 20.6% (inactive) |
| CNC(=O)N/N=C/c1ccc([N+](=O)[O-])o1 | 108% (inactive) |
| O=Nc1ccccc1N=O | 88.9% (inactive) |
| O=C(/C=C\c1ccccc1)N1c2ccccc2CC1c1c[nH]c2ccccc12 (configuration not stated) | 62% (inactive) |
| CN=C(N)N/N=C(\C)c1ccc2c(c1)Cc1cc(/C(C)=N/NC(N)=NC)ccc1-2 | -69.1% (active) |
| COC(=O)Nc1nc2ccc(C(=O)c3ccccc3)cc2[nH]1 | 52.6% (inactive) and 72.1% (inactive) and 39.6% (inactive) |
| O=C(Nc1cccc(Br)c1)Oc1ccc(Cl)c2cccnc12 | 3.81% [100 µM] (active) |
| O=C(CC1(O)C(=O)Nc2c(Cl)ccc(Cl)c21)c1ccc(Cl)cc1Cl (configuration not stated) | 87.9% (inactive) |
| C[N+](C)=c1ccc2nc3c(cc(NCCCNc4cc5oc6cc(=[N+](C)C)ccc-6nc5c5ccccc45)c4ccccc43)oc-2c1 | -100% (active) |
| COc1cc(NS(C)(=O)=O)ccc1Nc1c2ccccc2nc2ccccc12 | 87.8% [2.5 µM] (inactive) |
| NC(=O)/C=C/C(=O)c1c(Cl)cccc1Cl | -67.4% (active) |
| C[n+]1c(/C=C/c2ccc([N+](=O)[O-])cc2)ccc2ccccc21 | 105% (inactive) |
| NC(N)=N/N=C/c1ccc([N+](=O)[O-])o1 | 82.8% (inactive) |
| S=C(NCCNC(=S)[S][Sn]([c]1ccccc1)([c]1ccccc1)[c]1ccccc1)[S][Sn]([c]1ccccc1)([c]1ccccc1)[c]1ccccc1 | -100% (active) |
| CCC(CCCN(CC)CCc1ccccc1)OC(=O)c1cc(OC)c(OC)c(OC)c1 (configuration not stated) | 82.6% (inactive) |
| COc1ccccc1OC(=O)Oc1ccccc1OC | 114% (inactive) and 99% (inactive) |
| CCN(CC)CCOc1ccc(-c2nc3cc(Cl)ccc3s2)cc1 | 58.5% (inactive) |
| O=[N+]([O-])c1ccc(N=Nc2ccc(O)cc2O)cc1 | 48.4% (inactive) |
| Cc1cc(N)c2ccccc2[n+]1CCCCCCCCCC[n+]1c(C)cc(N)c2ccccc21 | 21.2% (inactive) and 19.8% (inactive) |
| CN(C)C(=O)SC1=C(c2c(Cl)cccc2Cl)C(=O)c2ccccc21 | -11.6% (active) |
